Results filed as inconclusive are left out. Unmarked numbers belong to inactive results. Calls of active or inactive are those of the source. Calls follow the shape of the dose curve; as a rule, active = well fitted curve in the direction sought with a large enough effect in the repeat runs; inconclusive = weak or mixed curves; inactive = no such curve, though single readings can be large; an effect the other way counts as inactive or inconclusive.

The source of these data is PubChem BioAssay (Tox21).

The target in assay [1] is Cytochrome P450 2C19 (Homo sapiens) (UniProt P33261). The experiment in a line: Cytochrome P450 Family 2 Subfamily C Member 19 (CYP2C19) small molecule antagonists: luciferase reporter qHTS assay (AID 1671197). Also: nearly all actives have a fitted effect of over 65% in size. The gist of the method:
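P450-Glo CYP2C19 screening system; proluciferin substrate; DMSO compound stocks; 10 min RT preincubation; NADPH regeneration, 1 h at 37C; luciferin detection reagent, 20 min RT; luminescence as RLU.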
On the technique in general: A reporter such as luciferase makes a cellular process visible.

Assay [2] has as its target Cytochrome P450 2C9 (Homo sapiens) (UniProt P11712). Briefly: Cytochrome P450 Family 2 Subfamily C Member 9 (CYP2C9) small molecule antagonists: luciferase reporter qHTS assay (AID 1671198). Also: nearly all actives have a fitted effect of over 50% in size. An outline of the steps:
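P450-Glo proluciferin substrate with CYP2C9 enzyme; 10 min RT preincubation, then NADPH regeneration 1 h at 37C; luciferin detection reagent 20 min RT, luminescence in relative luminescence units.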

Assay [3] concerns the target Cytochrome P450 1A2 (Homo sapiens) (UniProt P05177). Briefly: Cytochrome P450 Family 1 Subfamily A Member 2 (CYP1A2) small molecule antagonists: luciferase reporter qHTS assay (AID 1671199). Also: nearly all actives have a fitted effect of over 50% in size. An outline of the steps: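 Steps: enzyme-substrate mix dispensed; test compounds and furafylline control pinned in; 10 min room temperature; NADPH regeneration solution added, 1 h; reaction stopped with luciferin detection reagent; luminescence read after 20 min.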

The target of assay [4] is Voltage-gated inwardly rectifying potassium channel KCNH2 (Homo sapiens) (UniProt Q12809). Briefly: Human Ether-a-go-go-Related Gene (hERG) channel small molecule antagonists: fluorescence cell-based qHTS assay (AID 1671200). Also: nearly all actives have a fitted effect of over 50% in size. An outline of the steps:
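Kinetic two-minute fluorescence traces, sampled at 1 s, were collected following thallium stimulus of U2OS cells (1000 per well) that had been cultured overnight at 37 C and loaded with FluxOR II.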
In general terms: The hERG channel carries a current that helps repolarise heart muscle cells.

Assay [5] deals with Cytochrome P450 3A4 (Homo sapiens) (UniProt P08684). The experiment in a line: Cytochrome P450 Family 3 Subfamily A Member 4 (CYP3A4) small molecule antagonists: luciferase reporter qHTS assay (AID 1671201). Also: nearly all actives have a fitted effect of over 50% in size. An outline of the steps: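 Proluciferin-to-luciferin conversion by CYP3A4, NADPH-regenerated, 1 h RT; luminescence read as RLU. Ketoconazole as control.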
Potency is read from the fitted curve at half-maximal effect.

Sequence of Cytochrome P450 3A4 (Homo sapiens) (P08684 whole entry, looked up): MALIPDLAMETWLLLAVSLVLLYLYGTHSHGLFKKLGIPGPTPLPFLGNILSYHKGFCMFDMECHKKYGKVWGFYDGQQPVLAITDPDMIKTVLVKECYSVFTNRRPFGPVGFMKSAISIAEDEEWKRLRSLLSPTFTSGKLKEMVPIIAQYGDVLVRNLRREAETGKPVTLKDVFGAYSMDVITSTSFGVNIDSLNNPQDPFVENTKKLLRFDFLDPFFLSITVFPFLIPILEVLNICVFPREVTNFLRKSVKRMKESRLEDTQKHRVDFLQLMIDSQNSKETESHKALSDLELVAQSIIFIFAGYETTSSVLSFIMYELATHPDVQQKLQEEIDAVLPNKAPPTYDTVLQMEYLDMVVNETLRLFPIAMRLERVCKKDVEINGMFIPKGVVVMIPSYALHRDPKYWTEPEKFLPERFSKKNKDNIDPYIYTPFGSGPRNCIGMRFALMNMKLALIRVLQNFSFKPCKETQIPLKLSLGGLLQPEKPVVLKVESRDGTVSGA
Sequence of Cytochrome P450 2C9 (Homo sapiens) (P11712 whole entry, looked up): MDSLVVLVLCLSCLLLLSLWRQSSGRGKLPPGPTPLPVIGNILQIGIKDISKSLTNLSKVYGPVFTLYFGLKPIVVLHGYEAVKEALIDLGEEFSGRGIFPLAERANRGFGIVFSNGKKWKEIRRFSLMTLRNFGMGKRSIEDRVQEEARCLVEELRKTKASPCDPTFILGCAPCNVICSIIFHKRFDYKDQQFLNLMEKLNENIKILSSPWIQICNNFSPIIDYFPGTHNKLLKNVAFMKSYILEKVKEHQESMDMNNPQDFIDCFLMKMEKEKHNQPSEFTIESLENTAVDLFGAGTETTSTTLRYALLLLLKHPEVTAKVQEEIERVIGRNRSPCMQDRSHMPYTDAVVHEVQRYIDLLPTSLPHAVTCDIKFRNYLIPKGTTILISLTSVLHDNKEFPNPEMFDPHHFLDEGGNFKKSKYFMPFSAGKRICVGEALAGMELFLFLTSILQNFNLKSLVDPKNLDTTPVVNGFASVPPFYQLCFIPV
Sequence of Cytochrome P450 1A2 (Homo sapiens) (P05177 whole entry, looked up): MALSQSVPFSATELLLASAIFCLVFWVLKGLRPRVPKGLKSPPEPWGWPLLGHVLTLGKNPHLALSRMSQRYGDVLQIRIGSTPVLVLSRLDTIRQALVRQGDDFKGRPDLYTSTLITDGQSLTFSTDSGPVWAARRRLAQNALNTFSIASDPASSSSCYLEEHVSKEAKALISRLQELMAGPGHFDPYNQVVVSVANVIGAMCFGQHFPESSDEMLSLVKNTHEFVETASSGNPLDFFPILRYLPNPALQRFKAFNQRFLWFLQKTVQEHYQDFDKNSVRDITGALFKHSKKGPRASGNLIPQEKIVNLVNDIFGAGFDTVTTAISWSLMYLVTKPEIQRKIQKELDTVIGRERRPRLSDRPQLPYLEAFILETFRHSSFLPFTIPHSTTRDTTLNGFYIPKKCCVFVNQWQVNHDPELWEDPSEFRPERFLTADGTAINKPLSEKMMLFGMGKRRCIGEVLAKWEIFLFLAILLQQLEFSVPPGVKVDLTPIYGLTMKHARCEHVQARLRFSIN
Sequence of Cytochrome P450 2C19 (Homo sapiens) (P33261 whole entry, looked up): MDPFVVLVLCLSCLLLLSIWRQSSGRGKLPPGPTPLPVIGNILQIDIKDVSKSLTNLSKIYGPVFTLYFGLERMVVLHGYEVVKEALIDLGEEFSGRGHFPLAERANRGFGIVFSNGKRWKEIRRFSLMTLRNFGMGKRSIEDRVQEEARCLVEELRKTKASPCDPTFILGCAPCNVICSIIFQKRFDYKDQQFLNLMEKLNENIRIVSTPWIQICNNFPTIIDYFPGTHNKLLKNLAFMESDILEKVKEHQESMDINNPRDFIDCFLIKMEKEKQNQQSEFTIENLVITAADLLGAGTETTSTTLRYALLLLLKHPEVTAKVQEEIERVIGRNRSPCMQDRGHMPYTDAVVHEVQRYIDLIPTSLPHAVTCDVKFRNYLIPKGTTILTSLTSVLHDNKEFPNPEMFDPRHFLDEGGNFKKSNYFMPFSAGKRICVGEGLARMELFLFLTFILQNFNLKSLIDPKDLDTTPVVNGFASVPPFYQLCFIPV
Sequence of Voltage-gated inwardly rectifying potassium channel KCNH2 (Homo sapiens) (Q12809 whole entry, looked up): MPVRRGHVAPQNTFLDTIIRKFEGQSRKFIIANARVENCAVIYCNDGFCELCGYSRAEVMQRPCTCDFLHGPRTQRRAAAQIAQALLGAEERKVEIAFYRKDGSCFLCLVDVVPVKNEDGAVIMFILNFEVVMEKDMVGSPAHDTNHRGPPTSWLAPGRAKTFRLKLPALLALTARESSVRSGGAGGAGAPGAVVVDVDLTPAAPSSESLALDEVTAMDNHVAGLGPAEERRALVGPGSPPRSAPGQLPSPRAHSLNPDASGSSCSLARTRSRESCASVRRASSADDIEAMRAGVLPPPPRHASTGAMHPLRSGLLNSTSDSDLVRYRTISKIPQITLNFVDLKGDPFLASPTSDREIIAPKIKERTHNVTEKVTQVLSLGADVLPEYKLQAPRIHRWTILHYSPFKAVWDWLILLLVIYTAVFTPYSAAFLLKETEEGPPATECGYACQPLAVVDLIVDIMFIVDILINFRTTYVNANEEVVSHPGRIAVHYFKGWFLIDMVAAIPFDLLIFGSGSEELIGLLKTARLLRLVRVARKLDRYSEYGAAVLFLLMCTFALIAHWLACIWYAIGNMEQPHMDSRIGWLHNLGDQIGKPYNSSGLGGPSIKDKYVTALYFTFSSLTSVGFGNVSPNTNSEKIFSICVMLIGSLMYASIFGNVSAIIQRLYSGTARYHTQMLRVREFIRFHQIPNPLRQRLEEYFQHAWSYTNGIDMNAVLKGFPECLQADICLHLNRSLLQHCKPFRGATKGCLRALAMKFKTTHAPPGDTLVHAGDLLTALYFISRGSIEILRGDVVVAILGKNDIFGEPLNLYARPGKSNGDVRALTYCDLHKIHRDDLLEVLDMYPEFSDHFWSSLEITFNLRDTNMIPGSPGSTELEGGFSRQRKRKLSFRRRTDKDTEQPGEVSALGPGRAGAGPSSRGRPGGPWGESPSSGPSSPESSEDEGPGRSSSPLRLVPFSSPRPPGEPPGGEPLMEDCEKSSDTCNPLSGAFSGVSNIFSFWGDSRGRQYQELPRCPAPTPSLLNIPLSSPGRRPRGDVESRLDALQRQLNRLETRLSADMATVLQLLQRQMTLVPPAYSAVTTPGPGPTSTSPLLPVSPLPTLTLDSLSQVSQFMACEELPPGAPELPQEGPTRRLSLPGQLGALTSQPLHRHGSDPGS

Regarding `C=C(C)C(=O)OC(C)C`, the Potency entry in assay [1], in assay [2], in assay [3], in assay [4] and in assay [5] was “inactive” throughout.

On to `Oc1ccc2c(c1)OCO2`, for which the Potency was 19.9 µM (active) in assay [1], 9.95 µM (active) in assay [2], 31.5 µM (active) in assay [3] and 22.3 µM (active) in assay [5]. In assay [4], the Potency result is “inactive”.

Turning to `CCOC(=O)CC(C)C`, the Potency result in assay [1], in assay [2], in assay [3], in assay [4] and in assay [5] was “inactive” in each case.

In the case of `O=C(NN1CCCC1)NS(=O)(=O)c1ccc(Cl)cc1`, the Potency result in assay [1], in assay [2], in assay [3], in assay [4] and in assay [5] was “inactive” each time.

As for `Cc1ccc(C(=O)C(C)CN2CCCCC2)cc1` (centres undefined), the Potency in assay [1] is 7.76 µM (active). The Potency entry in assay [2], in assay [3], in assay [4] and in assay [5] was “inactive” each time.

In the case of `SC1CCCC1`, the Potency result in assay [1], in assay [2], in assay [3], in assay [4] and in assay [5] was “inactive” in each case.

For the compound `O=C(CC(=O)c1ccccc1)c1ccccc1`, the Potency in assay [1] is 24.1 µM (active); in assay [2], 38.2 µM (active); in assay [3] it was 3.82 µM (active). The Potency result in assay [4] and in assay [5] was “inactive” throughout.

Regarding `COC(=O)C(C)=O`, the Potency was 71.3 µM (active) in assay [1] and 31.9 µM (active) in assay [3]. Also, the Potency result in assay [2], in assay [4] and in assay [5] was “inactive” each time.

Consider `O=C(O)[C@@H]1[C@H]2C[C@H]3c4[nH]c5ccccc5c4CCN3C[C@@H]2CC[C@@H]1O`, for which, in assay [1], the Potency was 8.71 µM (active). Moreover, the Potency entry in assay [2], in assay [3], in assay [4] and in assay [5] was “inactive” each time.

Regarding `COCCOCCOCCOCCOC`, the Potency entry in assay [1], in assay [2], in assay [4] and in assay [5] was “inactive” throughout. The Potency in assay [3] was 35.6 µM (active).

Regarding `OCCC1CCCCN1` (centres undefined), the Potency entry in assay [1], in assay [2], in assay [3], in assay [4] and in assay [5] was “inactive” in each case.

For the compound `N#Cc1cc2ccccc2c2ccccc12`, the figures for the Potency in assay [1], in assay [2] and in assay [3] were 35.8 µM (active), 35.8 µM (active) and 0.0636 µM (active), respectively. Further, the Potency result in assay [4] was “inactive”.

For `CN(C)CC[C@@H](c1ccc(Br)cc1)c1ccccn1`, the Potency entry in assay [1], in assay [2], in assay [4] and in assay [5] was “inactive” in each case. Besides, the Potency in assay [3] was 24.5 µM (active).

Turning to `Cc1ncsc1CCO`, the Potency entry in assay [1], in assay [2], in assay [3], in assay [4] and in assay [5] was “inactive” in each case.

Regarding `CCCCOC(O)CC` (centres undefined), the Potency entry in assay [1], in assay [2], in assay [3], in assay [4] and in assay [5] was “inactive” throughout.

As for `CCCCCCOC(=O)CCC`, the Potency entry in assay [1], in assay [2], in assay [3], in assay [4] and in assay [5] was “inactive” in each case.

On to `CC(O)C1CCCCC1` (centres undefined), for which the Potency result in assay [1], in assay [2], in assay [3], in assay [4] and in assay [5] was “inactive” in each case.

On to `CCCCCC(CO)CCC` (centres undefined), for which the Potency result in assay [1], in assay [2], in assay [3], in assay [4] and in assay [5] was “inactive” in each case.

Turning to `Nc1ccc(C(=O)Nc2ccccc2N)cc1`, the Potency entry in assay [1], in assay [2], in assay [3], in assay [4] and in assay [5] was “inactive” in each case.

Regarding `CCCCC(CC)COCCCN` (centres undefined), the Potency is 5.58 µM (active) in assay [1]; 35.2 µM (active) in assay [2]; 11.1 µM (active) in assay [3]; 38.5 µM (active) in assay [4]; 9.92 µM (active) in assay [5].

Turning to `CC(C(=O)O)c1ccc(C(=O)c2ccccc2)s1` (centres undefined), the values for the Potency in assay [1], in assay [2] and in assay [3] were 4.9 µM (active), 17.4 µM (active) and 9.11 µM (active), respectively. Also, the Potency entry in assay [4] and in assay [5] was “inactive” each time.

`CC/C(=C\C(=N/O)C(N)=O)C(C)[N+](=O)[O-]` (centres undefined): the Potency entry in assay [1], in assay [2], in assay [3], in assay [4] and in assay [5] was “inactive” in each case.

In the case of `S=C(S)NCCNC(=S)S`, the Potency in assay [1] is 31.2 µM (active); in assay [2], 35 µM (active). Moreover, the Potency entry in assay [3], in assay [4] and in assay [5] was “inactive” throughout.

For `O=C1CCCCCO1`, the Potency result in assay [1], in assay [2], in assay [4] and in assay [5] was “inactive” each time. For the same compound, in assay [3], the Potency was 35.9 µM (active).

In the case of `NC(=S)N/N=C/c1cccnc1`, the Potency result in assay [1], in assay [2], in assay [4] and in assay [5] was “inactive” each time. The Potency in assay [3] is 17.4 µM (active).

On to `CCCc1ccccc1`, for which the Potency result in assay [1], in assay [2], in assay [3], in assay [4] and in assay [5] was “inactive” each time.

`Cc1occc1S`: the Potency in assay [1] was 56.4 µM (active); in assay [2], 35.6 µM (active); in assay [5], 28.3 µM (active). Moreover, the Potency result in assay [3] and in assay [4] was “inactive” each time.

For the compound `CCCCCCc1ccc(N)cc1`, the Potency in assay [1] was 3.56 µM (active); in assay [2] it was 17.8 µM (active); in assay [3] it was 28.3 µM (active); in assay [5] it was 35.6 µM (active). The Potency entry in assay [4] is “inactive”.

On to `CCCC(=O)OCC`, for which the Potency result in assay [1], in assay [3], in assay [4] and in assay [5] was “inactive” in each case. Further, the Potency in assay [2] was 12.6 µM (active).

`CC1(C)[C@H]2CC[C@]1(C)[C@H](O)C2`: the Potency result in assay [1], in assay [2], in assay [3], in assay [4] and in assay [5] was “inactive” throughout.

For `Cc1ccc(C(N)=O)cc1N`, the Potency was 44.8 µM (active) in assay [1] and 35.6 µM (active) in assay [3]. Also, the Potency entry in assay [2], in assay [4] and in assay [5] was “inactive” in each case.

Take `O=C(O)C1CCC(C(=O)O)CC1` (centres undefined): the Potency entry in assay [1], in assay [2], in assay [3], in assay [4] and in assay [5] was “inactive” in each case.

`Cc1ccc2c(ccc3ccccc32)c1`: the Potency in assay [1] was 35.7 µM (active); in assay [2], 35.7 µM (active); in assay [3], 3.18 µM (active). For the same compound, the Potency result in assay [4] and in assay [5] was “inactive” in each case.
